# Measured values published in US20260200999, “SYNTHETIC TRANSCRIPTION FACTORS” (ETH ZURICH, published 2026).
# Columns and labels:
# [1] = molecular target: T1, MTERF1 73-399::RelA 430-551 (Homo sapiens, UniProt Q99551 SEQ:1-327); assay: cell_activity; HEK293 reporter; reduced but not abolished; conditions: tags: RelA 430-551 TAD fusion; dsDNA, one strand shown
# T1 chain: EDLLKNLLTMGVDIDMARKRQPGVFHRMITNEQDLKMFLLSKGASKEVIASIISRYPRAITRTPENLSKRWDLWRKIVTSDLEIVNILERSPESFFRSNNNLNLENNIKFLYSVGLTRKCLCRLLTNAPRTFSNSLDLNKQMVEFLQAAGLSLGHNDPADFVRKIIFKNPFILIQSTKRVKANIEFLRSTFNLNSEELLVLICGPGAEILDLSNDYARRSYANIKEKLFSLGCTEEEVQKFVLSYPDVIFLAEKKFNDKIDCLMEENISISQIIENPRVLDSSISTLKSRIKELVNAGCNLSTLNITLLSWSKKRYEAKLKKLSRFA
# [2] = molecular target: T2, MTERF1 104-399::RelA 430-551 (Homo sapiens, UniProt Q99551 SEQ:1-296); assay: as above; conditions: tags: RelA 430-551 TAD fusion; dsDNA, one strand shown
# T2 chain: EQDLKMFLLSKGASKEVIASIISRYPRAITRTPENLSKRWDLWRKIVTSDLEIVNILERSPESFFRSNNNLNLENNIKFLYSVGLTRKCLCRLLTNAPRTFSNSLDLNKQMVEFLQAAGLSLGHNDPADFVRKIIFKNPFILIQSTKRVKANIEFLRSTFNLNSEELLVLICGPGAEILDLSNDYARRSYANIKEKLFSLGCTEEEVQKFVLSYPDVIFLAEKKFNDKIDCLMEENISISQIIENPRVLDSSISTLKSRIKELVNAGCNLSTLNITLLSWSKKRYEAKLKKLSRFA
sequence,measurement,setting,value
TAAGATGGCAGAGCCCGGTAATTAAGATGGCAGAGCCCGGTAATTAAGATGGCAGAGCCCGGTAATTAAGATGGCAGAGCCCGGTAATTAAGATGGCAGAGCCCGGTAAT,binding signal,[1],~1.5 fold less than MTF
same,binding signal,[2],~1.5 fold less than MTF
